From PubChem
Shiga inhibitor: blocks Shiga toxin action in Vero cells | 290,000 compounds, 9.2% hits | inhibition, % at 38.7 µM | Vero cells, Shiga toxin protein synthesis inhibition reporter | AID 2315; in the data active = inhibition mostly above about 28%, no sharp cut-off; inactive = mostly below about 43%; note: 0% is about no effect
Marburg entry inh: Marburg virus entry inhibition; Marburg virus pseudotyped entry inhibition, cell reporter; Potency, µM (titrated, usually from 37.8 µM), inactives show at the top dose activity change, negative = inhibition, most hits filed as inhibitors; 300,000 compounds, 1.8% hits; AID 540276; calls by dose curve; tested in HEK293 cells; note: potency is the fitted concentration of half-maximal effect; % is set by controls: 0 for no effect and ±100 for the full control effect
CHX counter: counter-screen hit for Shiga toxin inhibitors, cycloheximide; 300,000 compounds, 12% hits; AID 2314; max response, %; cell reporter, cycloheximide protein synthesis inhibition counterscreen; in the data active = max response mostly above about 13%, no sharp cut-off; inactive = mostly below about 14%; note: read at 38.3 µM for the half of the compounds with a filed dose; 0% is about no effect
Pf growth 48h: inhibits P. falciparum growth in the first generation, 48 h; P. falciparum luciferase growth in erythrocytes, 48 h; Potency, µM (doses to about 28.7 µM), for the others: at the highest dose activity change, negative = inhibition, actives largely listed as inhibitors; 310,000 compounds, 5.9% hits; note: potency is the fitted concentration of half-maximal effect; % is set by controls: 0 for no effect and ±100 for the full control effect
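Parasite viability was followed by luminescence of a genomically integrated firefly luciferase. Cultures held 0.1% parasitemia at 2% hematocrit (final), incubated under 5% CO2 at 37 C.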
Pf growth 96h: P. falciparum growth inhibition at 96 hour, primary screen for plastid delayed-death inhibitors; P. falciparum luciferase reporter growth, 96 h; 320,000 compounds, 6.9% hits; Potency, µM (titrated, usually from 28.7 µM), inactives show top-dose activity change, negative = inhibition, most hits filed as inhibitors; note: potency is the fitted concentration of half-maximal effect; % is set by controls: 0 for no effect and ±100 for the full control effect
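P. falciparum expressing integrated firefly luciferase, in erythrocytes at 2% hematocrit, 0.05% parasitemia, incubated with compounds 96 h at 37 C, 5% CO2. Growth inhibition read as loss of luminescence; two-generation exposure targets delayed-death apicoplast inhibitors.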
LASV entry inh: Lassa virus entry inhibition | AID 540256 | Lassa virus pseudotype entry inhibition, cell reporter | 300,000 compounds, 1.2% hits | Potency, µM (series often up to 37.9 µM), without a hit: at the top dose activity change, negative = inhibition, most hits filed as inhibitors; calls by dose curve; tested in HEK293 cells; note: potency is the fitted concentration of half-maximal effect; % is set by controls: 0 for no effect and ±100 for the full control effect; nearly all actives have a fitted effect of over 50% in size
Numbers without * were called inactive; ? = inconclusive; . = no result shown; [ ] = dose if it differs, or a comment. Most compounds without a hit are left out; they make up all but 19% or so of the library. Unless noted, calls come from the whole dose curve; as a rule, active = well fitted inhibition curve with a large enough effect; inconclusive = small, poorly fitted or top-dose-only effect, or another doubt; inactive = no such curve, though single readings can be large or run the other way.

SMILES	Shiga inhibitor	Marburg entry inh	CHX counter	Pf growth 48h	Pf growth 96h	LASV entry inh
COCCNC(=O)/C(C#N)=C/c1c(N2CCN(c3cccc(Cl)c3)CC2)nc2c(C)cccn2c1=O	-2.4	.	-6.7	13.1µM*	?	.
O=[N+]([O-])c1ccc2nonc2c1Nc1cccc(F)c1	-4.8	0.0%	-2.8	18.4%	-0.3%	.
COc1ccc(NCc2ccc(OC)c(OC)c2)cc1	17.0	-0.3%	15.1	?	69.8%	.
CC(=O)Oc1ccc(Cn2cnc3cc4ccccc4cc32)cc1	18.6	-1.2%	14.8*	11.1%	50.6%	1.5%
COc1ccccc1CC(=O)Nc1ncc(C)s1	17.4	.	0.6	24.2%	0.0%	.
C/C(=N\NC(=O)c1cccc(S(=O)(=O)N2CCCCC2)c1)c1ccc(C)o1	-7.7	-3.5%	-1.9	-10.5%	?	-0.2%
CC1CCC(NCC(=O)Nc2cccc(S(N)(=O)=O)c2)CC1 (centres undefined)	-14.6	?	-4.5	-20.9%	-1.1%	11.6%[46.1 µM]
C=CC[n+]1c(-c2ccc(OC)cc2)csc1NNC(=O)Nc1ccccc1	47.8	-50.2%	35.7	.	?	?
O=C(Cc1ccc(Cl)c(Cl)c1)N1CCCCC1CN1CCCC1 (centres undefined)	.	8.91µM*	.	.	.	?
O=C(Nc1ccccc1OC(F)F)c1ccc(-n2cncn2)c([N+](=O)[O-])c1	.	-19.4%	.	?	-3.3%	3.5%
Cc1ccc(S(=O)(=O)NC(=O)NCc2ccc(F)cc2)cc1	16.1	9.1%[46.1 µM]	-0.5	4.9%	4.15µM*	-0.1%
CCNC(=O)c1ccccc1-c1nc(-c2ccccc2)no1	38.4	-7.1%[46.1 µM]	14.5	30.8%	19.0%	2.2%
CCC(=O)Nc1ccccc1-c1nc2ccccc2[nH]c1=O	7.7	9.2%	1.0	9.8%	?	-1.9%
COc1ccccc1/C=C1\SC(=O)N(CC(=O)NCCCn2ccnc2)C1=O	-3.1	6.6%[46.1 µM]	-0.9	11.7µM*	?	7.2%[46.1 µM]
COc1ccccc1-c1nc2ccccc2nc1-c1ccccc1OC	-9.9	-22.7%	-2.8	?	?	-2.3%
CN(C)CCCNc1ncnc2c1cnn2Cc1ccccc1Cl	-5.6	-11.1%[46.1 µM]	-4.1	-6.9%	5.9%	-3.6%[46.1 µM]
Cc1nc2c(n1O)CCC/C2=N\O	-12.4	-12.9%	0.5	15.9%	38.9%	-6.3%
CC(C)(C)n1nnnc1C(c1ccccn1)N(Cc1ccccc1)Cc1ccc(Cl)cc1 (centres undefined)	22.7	?	1.5	11.7µM*	1.47µM*	?
CCCCCCCSc1cc(OC)c(CCN(C)C)cc1OC	-17.6	?	-8.6	?	4.65µM*	?
COc1ccc(-c2cc(C(=O)NCC(c3ccccc3)N(C)C)c3ccccc3n2)cc1OC (centres undefined)	-1.4	?	-4.8	10.4µM*	9.28µM*	?
CCOC(=O)N1CCN(C(=O)c2ccc3nc(C)sc3c2)CC1	11.4	-2.2%[46.1 µM]	-1.5	0.0%	?	9.4%
O=C(O)CC(=O)Nc1cc(Cl)ccc1O	-3.5	2.6%	-6.1	.	6.4%	12.1%
CSC[C@H]1CN(c2ccc(Br)cc2)C(=O)[C@H]1CC(=O)Nc1ccccc1	.	.	.	.	.	-31.2%[46.1 µM]
CCOc1ccc(CCNC(=O)c2cc([N+](=O)[O-])ccc2N2CCOCC2)cc1OCC	9.6	?	-2.0	?	?	5.7%
O=C(Nc1ccc(Cl)cc1)c1ccc(-n2cccn2)c([N+](=O)[O-])c1	30.2	1.3%	23.6*	?	?	-9.7%
COc1ccc(C2c3c(ncn(CCN4CCOCC4)c3=N)Oc3ccc4ccccc4c32)cc1 (centres undefined)	-20.7	?	-7.6	9.28µM*	.	?
O=C(Nc1ccccc1F)C(=Cc1sc(N2CCOCC2)nc1-c1ccccc1)C(=O)Nc1ccccc1F	-12.8	-4.9%[46.1 µM]	-3.0	?	?	2.1%
CC(C)NC(=O)NC(=O)CN1c2cccc3cccc(c23)S1(=O)=O	-6.3	.	-1.8	8.9%	9.7%	.
Cc1ccc(OCC(=O)N2CCN(C)CC2)c(Br)c1	93.3*	?	21.4*	44.9%	140.1%	24.2%
CC1CCC(NC(=O)c2cc3c(=O)n(C)c4ccccc4c3n2C)CC1 (centres undefined)	16.9	.	17.9*	.	-11.8%	.
